From PubChem BioAssay
TWEAK-Fn14 inh: blocks TWEAK-Fn14 interaction in a reporter cell assay | AID 1159606 | TWEAK-stimulated Fn14 reporter cells, luciferase luminescence, 8 h | inhibition, % at 10 µM | 360,000 compounds, 2% hits; in the data active = inhibition above about 50%
TROY NFkB inh: blocks TROY-dependent signaling in reporter cells; Q293 LMP1-TROYcd NF-kB luciferase reporter, 4 h; inhibition, % at 10 µM; 360,000 compounds, 0.98% hits; AID 1347056;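 active = compounds whose plate-normalised and pattern-corrected inhibition of the luciferase reporter signal at the single screening dose is 50% or more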
Peg3 prom inh: inhibitors of Peg3 promoter | HeLa PEG-Prom luciferase reporter, luminescence, overnight | inhibition, % at 20 µM | 360,000 compounds, 1.7% hits | AID 588405;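 active = inhibition of at least 50% at 20 µM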
MITF TRPM1 inh: reduces MITF-dependent TRPM1 promoter luciferase signal. inhibition, % at 12.5 µM. 330,000 compounds, 0.83% hits. SK-MEL-5 TRPM1 promoter luciferase, 24 h. AID 488899;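 active = mean inhibition across replicates of 60% or more, whatever share of single replicates reaches that level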
Shn3 inh set2: inhibitors of Schnurri-3 3'UTR reporter in osteoblasts. Clone20 osteoblast Shn3 3'UTR firefly luciferase, 24 h. inhibition, % at 12.5 µM. 360,000 compounds, 0.52% hits. AID 588674;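 active = mean inhibition of at least 75% with every replicate also reaching 75%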
EBV LMP1 NFkB: inhibitors of Epstein-Barr LMP1-induced NF-kappaB reporter | LMP1-induced NF-kappaB luciferase reporter cells, luminescence | inhibition, % at 12.5 µM | 350,000 compounds, 0.69% hits | AID 504558; in the data active = inhibition above about 41%
A number is an active result. Sampled rows, rich in hits. Any-hit rate of the full collection: about 4.1%.

`COc1ccc(Cc2c(-c3ccco3)nc3c(C)cc(Br)cn23)c(C)c1` gave TWEAK-Fn14 inh inactive, TROY NFkB inh inactive, Peg3 prom inh inactive and Shn3 inh set2 inactive.
`COC(=O)c1cc2c(=O)c3ccccc3oc2nc1/C=C/N(C)C` gave TWEAK-Fn14 inh inactive, TROY NFkB inh inactive, Peg3 prom inh inactive, MITF TRPM1 inh inactive, Shn3 inh set2 inactive and EBV LMP1 NFkB inactive.
For Cc1cc(C)n(S(=O)(=O)c2cc(C(=O)O)c(Cl)cc2Cl)n1 the results were TWEAK-Fn14 inh inactive, TROY NFkB inh inactive, Peg3 prom inh inactive, MITF TRPM1 inh inactive, Shn3 inh set2 inactive and EBV LMP1 NFkB inactive.
For CC(C)c1cccc(-c2ccc3c(c2)S(=O)(=O)c2cccc(C(=O)NCc4ccccc4Cl)c2C3=O)c1 the results were TWEAK-Fn14 inh inactive, TROY NFkB inh inactive, Peg3 prom inh 51, MITF TRPM1 inh 82, Shn3 inh set2 inactive and EBV LMP1 NFkB inactive.
CCOc1ccc(N(CC(=O)N2CCc3ccccc32)S(=O)(=O)c2c(C)noc2C)cc1 was read as TWEAK-Fn14 inh inactive, TROY NFkB inh inactive, Peg3 prom inh inactive, MITF TRPM1 inh inactive, Shn3 inh set2 inactive and EBV LMP1 NFkB 47.
`O=C(NCC1CCCN(Cc2ccc3nonc3c2)C1)c1ccc(F)cc1` (stereo not drawn) gave TWEAK-Fn14 inh inactive, TROY NFkB inh 71, Peg3 prom inh inactive, MITF TRPM1 inh inactive, Shn3 inh set2 inactive and EBV LMP1 NFkB inactive.
CCOc1ccccc1NC(=O)CN1C(=O)C(C)SC(C)C1=O (stereo not drawn) was read as TWEAK-Fn14 inh inactive, TROY NFkB inh inactive, Peg3 prom inh inactive, MITF TRPM1 inh inactive, Shn3 inh set2 inactive and EBV LMP1 NFkB inactive.
Screening COc1ccccc1-n1cc2c([N+](=O)[O-])cc([N+](=O)[O-])cc2n1 returned TWEAK-Fn14 inh 51, TROY NFkB inh inactive, Peg3 prom inh inactive, MITF TRPM1 inh inactive, Shn3 inh set2 inactive and EBV LMP1 NFkB inactive.
For COc1ccc(-n2nc(C(=O)NCC(=O)N3CCC(C)CC3)c3ccccc3c2=O)c(OC)c1 the results were TWEAK-Fn14 inh inactive, TROY NFkB inh inactive, Peg3 prom inh inactive, MITF TRPM1 inh inactive, Shn3 inh set2 inactive and EBV LMP1 NFkB inactive.
`COc1ccc(/C=N/OCC(=O)NC(c2ccccc2)c2ccccc2)cc1OC` gave TWEAK-Fn14 inh 52, TROY NFkB inh inactive, Peg3 prom inh inactive, MITF TRPM1 inh inactive, Shn3 inh set2 inactive and EBV LMP1 NFkB inactive.
For COC(=O)CSc1nnc(-c2sc3ccccc3c2Cl)o1 the results were TWEAK-Fn14 inh 64, TROY NFkB inh inactive, Peg3 prom inh inactive, MITF TRPM1 inh inactive and EBV LMP1 NFkB inactive.
Screening O=C(c1ccc(C(F)(F)F)cc1)N1CCC(=O)N(C(CO)Cc2ccccc2)CC1 (stereo not drawn) returned TWEAK-Fn14 inh 70, TROY NFkB inh inactive, Peg3 prom inh inactive, MITF TRPM1 inh inactive, Shn3 inh set2 inactive and EBV LMP1 NFkB inactive.
`CCOc1cc(/C=N/NC(=O)c2ccccc2-n2cccc2)ccc1O` gave TWEAK-Fn14 inh inactive, TROY NFkB inh inactive, Peg3 prom inh inactive, MITF TRPM1 inh inactive, Shn3 inh set2 inactive and EBV LMP1 NFkB 71.
For COc1ccc(C(c2c(NC(=O)c3ccco3)sc(C)c2C)N2CCOCC2)cc1OC (stereo not drawn) the results were TWEAK-Fn14 inh inactive, TROY NFkB inh inactive, Peg3 prom inh inactive, MITF TRPM1 inh inactive, Shn3 inh set2 inactive and EBV LMP1 NFkB inactive.
OCCNC(=S)NCCc1ccccc1 was read as TWEAK-Fn14 inh inactive, TROY NFkB inh inactive, Peg3 prom inh inactive, MITF TRPM1 inh inactive, Shn3 inh set2 inactive and EBV LMP1 NFkB inactive.
`OC(CON=C1c2ccccc2-c2ccccc21)CN1CCNCC1` (stereo not drawn) gave TWEAK-Fn14 inh inactive, TROY NFkB inh inactive, Peg3 prom inh 57, MITF TRPM1 inh inactive, Shn3 inh set2 inactive and EBV LMP1 NFkB inactive.
`Cc1cccc(N2CCN(C(=O)Cn3nc(Cc4ccncc4)c4ccccc4c3=O)CC2)c1C` gave TWEAK-Fn14 inh inactive, TROY NFkB inh inactive, Peg3 prom inh inactive, MITF TRPM1 inh inactive, Shn3 inh set2 inactive and EBV LMP1 NFkB 91.
Screening CCc1ccc(-c2nc3ccc(Br)cc3c(C(=O)O)c2C)s1 returned TWEAK-Fn14 inh inactive, TROY NFkB inh inactive, Peg3 prom inh inactive, MITF TRPM1 inh inactive, Shn3 inh set2 inactive and EBV LMP1 NFkB inactive.
For COc1ccccc1CCNC(=O)C(=O)NCC1CCCN1S(=O)(=O)c1ccccc1 (stereo not drawn) the results were TWEAK-Fn14 inh inactive, TROY NFkB inh inactive, Peg3 prom inh inactive, MITF TRPM1 inh inactive, Shn3 inh set2 inactive and EBV LMP1 NFkB inactive.
`CCNC(=O)NC(=O)C(C)N1C(=O)NC(c2ccccc2)(c2ccccc2)C1=O` (stereo not drawn) gave TWEAK-Fn14 inh inactive, TROY NFkB inh inactive, Peg3 prom inh inactive, MITF TRPM1 inh inactive, Shn3 inh set2 inactive and EBV LMP1 NFkB inactive.
For CC(C)c1ccc(C2c3[nH]c4ccccc4c3C[C@H]3C(=O)N(c4ccccc4C(=O)N4CCC[C@@H]4C(=O)O)C(=O)N23)cc1 (stereo partly drawn) the results were TWEAK-Fn14 inh inactive, TROY NFkB inh 66, Peg3 prom inh inactive, MITF TRPM1 inh inactive, Shn3 inh set2 inactive and EBV LMP1 NFkB inactive.
COc1ccc(-n2ncc3c(NCC4CCCO4)ncnc32)cc1 (stereo not drawn) was read as TWEAK-Fn14 inh inactive, TROY NFkB inh inactive, Peg3 prom inh inactive, MITF TRPM1 inh inactive, Shn3 inh set2 inactive and EBV LMP1 NFkB inactive.
`CC(C)CN(C(=O)COc1ccc2ccc(=O)oc2c1)C1CCS(=O)(=O)C1` (stereo not drawn) gave TWEAK-Fn14 inh 61, TROY NFkB inh inactive, Peg3 prom inh inactive, MITF TRPM1 inh inactive, Shn3 inh set2 inactive and EBV LMP1 NFkB inactive.
O=C1/C(=C\c2cccnc2)CCc2ccccc21 was read as TWEAK-Fn14 inh 92.4, Peg3 prom inh inactive, MITF TRPM1 inh inactive, Shn3 inh set2 inactive and EBV LMP1 NFkB inactive.
For COc1ccc(-c2noc(-c3ccc4c(c3)OCO4)n2)cc1 the results were TWEAK-Fn14 inh inactive, TROY NFkB inh inactive, Peg3 prom inh inactive, MITF TRPM1 inh inactive, Shn3 inh set2 inactive and EBV LMP1 NFkB inactive.
For N#CC1=C(N)OC2=C(C(=O)CCC2)C12C(=O)N1CCCc3cccc2c31 (stereo not drawn) the results were TWEAK-Fn14 inh inactive, TROY NFkB inh inactive, Peg3 prom inh inactive, MITF TRPM1 inh inactive, Shn3 inh set2 inactive and EBV LMP1 NFkB 84.2.
Screening CCNS(=O)(=O)c1ccc(NC(=O)Cn2nc(C(F)(F)F)cc2C)cc1 returned TWEAK-Fn14 inh 87, Peg3 prom inh inactive, MITF TRPM1 inh inactive, Shn3 inh set2 inactive and EBV LMP1 NFkB inactive.
`CS(=O)(=O)c1ccc2nc(NC(=O)c3cccs3)sc2c1` gave TWEAK-Fn14 inh 69.0, TROY NFkB inh inactive, Peg3 prom inh inactive, MITF TRPM1 inh inactive, Shn3 inh set2 inactive and EBV LMP1 NFkB inactive.
